Data: the supplement of paper PMC12067093, “Discovery and optimisation of a covalent ligand for TRIM25 and its application to targeted protein ubiquitination” (Chemical Science, 2025)
The full data set covers some 21,000 targets. This sample favours those with the largest changes.

Compound: CC1Cc2ccccc2N1C(=O)C1CCCN(C1)C(=O)CCl (mixture of isomers) [TRIM25 ligand 11 (diastereomer mixture)]
Assay: probe-labelled cysteine peptide fold change vs DMSO (competition) (log2 fold change); higher = less target engagement (more negative = stronger competition)
Details: THP-1, incubation time: 4 h
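Further: competitive chemoproteomic profiling in live THP-1 cells with an iodoacetamide desthiobiotin (IA-DTB) probe, comparing probe-labelled peptide intensities in compound-treated cells against DMSO-treated controls.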

UniProt Q9BZL4, sequence (Q9BZL4 whole entry, looked up): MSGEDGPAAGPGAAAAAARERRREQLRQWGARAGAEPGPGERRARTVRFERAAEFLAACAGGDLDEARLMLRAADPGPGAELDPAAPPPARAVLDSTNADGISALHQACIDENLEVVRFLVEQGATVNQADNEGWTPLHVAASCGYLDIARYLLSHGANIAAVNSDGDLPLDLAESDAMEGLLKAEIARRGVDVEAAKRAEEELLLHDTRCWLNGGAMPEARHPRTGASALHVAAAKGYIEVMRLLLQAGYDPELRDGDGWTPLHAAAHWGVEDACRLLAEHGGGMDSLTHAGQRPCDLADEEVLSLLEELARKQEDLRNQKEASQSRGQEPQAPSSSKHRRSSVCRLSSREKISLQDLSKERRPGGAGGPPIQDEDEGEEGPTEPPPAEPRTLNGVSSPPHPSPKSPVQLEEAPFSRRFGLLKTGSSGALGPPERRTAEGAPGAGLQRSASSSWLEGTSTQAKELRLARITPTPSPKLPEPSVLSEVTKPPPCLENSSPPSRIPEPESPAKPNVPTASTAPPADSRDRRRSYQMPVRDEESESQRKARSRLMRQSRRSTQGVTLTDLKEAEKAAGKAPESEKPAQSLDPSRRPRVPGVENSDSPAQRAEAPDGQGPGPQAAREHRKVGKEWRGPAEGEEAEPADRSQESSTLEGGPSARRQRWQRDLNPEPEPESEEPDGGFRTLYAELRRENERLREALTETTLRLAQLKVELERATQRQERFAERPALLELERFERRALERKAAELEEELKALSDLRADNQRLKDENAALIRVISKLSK
UniProt Q99570, sequence (Q99570 whole entry, looked up): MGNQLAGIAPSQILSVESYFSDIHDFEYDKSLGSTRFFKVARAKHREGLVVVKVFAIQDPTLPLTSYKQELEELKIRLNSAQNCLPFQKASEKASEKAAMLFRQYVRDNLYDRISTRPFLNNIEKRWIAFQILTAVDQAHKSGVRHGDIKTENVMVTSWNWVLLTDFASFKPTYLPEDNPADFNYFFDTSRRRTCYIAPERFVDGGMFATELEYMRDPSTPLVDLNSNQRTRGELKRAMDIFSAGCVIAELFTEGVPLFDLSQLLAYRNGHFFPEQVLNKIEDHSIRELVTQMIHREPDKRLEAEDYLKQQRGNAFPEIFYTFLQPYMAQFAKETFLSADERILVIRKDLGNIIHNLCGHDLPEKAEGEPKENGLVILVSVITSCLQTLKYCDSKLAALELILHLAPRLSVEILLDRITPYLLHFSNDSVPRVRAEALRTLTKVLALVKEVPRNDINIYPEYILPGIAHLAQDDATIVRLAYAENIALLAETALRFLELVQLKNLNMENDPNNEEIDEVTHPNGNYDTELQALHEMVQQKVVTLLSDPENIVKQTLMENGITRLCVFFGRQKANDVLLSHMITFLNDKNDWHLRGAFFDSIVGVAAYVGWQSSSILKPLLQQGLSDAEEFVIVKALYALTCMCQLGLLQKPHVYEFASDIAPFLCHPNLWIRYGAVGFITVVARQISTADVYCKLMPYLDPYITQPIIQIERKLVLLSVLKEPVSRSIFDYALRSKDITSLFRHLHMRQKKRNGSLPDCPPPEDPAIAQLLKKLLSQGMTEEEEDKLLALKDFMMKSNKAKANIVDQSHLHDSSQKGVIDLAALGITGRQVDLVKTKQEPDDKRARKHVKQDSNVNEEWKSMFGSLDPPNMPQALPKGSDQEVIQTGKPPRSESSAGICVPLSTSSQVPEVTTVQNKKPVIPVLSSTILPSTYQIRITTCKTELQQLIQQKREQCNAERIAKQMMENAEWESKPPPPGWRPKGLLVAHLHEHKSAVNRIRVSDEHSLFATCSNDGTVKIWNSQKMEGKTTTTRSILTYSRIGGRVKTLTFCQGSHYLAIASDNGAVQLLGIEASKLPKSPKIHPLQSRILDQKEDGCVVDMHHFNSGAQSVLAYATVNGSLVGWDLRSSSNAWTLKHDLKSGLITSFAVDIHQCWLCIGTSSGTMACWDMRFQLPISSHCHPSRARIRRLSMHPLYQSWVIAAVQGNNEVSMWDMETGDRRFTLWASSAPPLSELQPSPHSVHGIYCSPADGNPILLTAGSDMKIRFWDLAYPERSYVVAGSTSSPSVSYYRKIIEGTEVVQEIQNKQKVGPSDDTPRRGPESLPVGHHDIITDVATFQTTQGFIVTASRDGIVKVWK
UniProt Q9UIL8, sequence (Q9UIL8 whole entry): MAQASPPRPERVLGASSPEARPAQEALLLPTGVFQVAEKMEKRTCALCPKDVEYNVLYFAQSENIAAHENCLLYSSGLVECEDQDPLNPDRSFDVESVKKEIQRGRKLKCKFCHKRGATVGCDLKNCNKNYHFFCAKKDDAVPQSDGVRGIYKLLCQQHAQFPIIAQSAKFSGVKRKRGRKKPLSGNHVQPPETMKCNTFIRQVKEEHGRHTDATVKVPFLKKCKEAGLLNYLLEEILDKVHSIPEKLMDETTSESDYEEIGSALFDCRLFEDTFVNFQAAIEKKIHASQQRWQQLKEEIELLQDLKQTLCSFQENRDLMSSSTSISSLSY
UniProt P12955, sequence (P12955 whole entry, looked up): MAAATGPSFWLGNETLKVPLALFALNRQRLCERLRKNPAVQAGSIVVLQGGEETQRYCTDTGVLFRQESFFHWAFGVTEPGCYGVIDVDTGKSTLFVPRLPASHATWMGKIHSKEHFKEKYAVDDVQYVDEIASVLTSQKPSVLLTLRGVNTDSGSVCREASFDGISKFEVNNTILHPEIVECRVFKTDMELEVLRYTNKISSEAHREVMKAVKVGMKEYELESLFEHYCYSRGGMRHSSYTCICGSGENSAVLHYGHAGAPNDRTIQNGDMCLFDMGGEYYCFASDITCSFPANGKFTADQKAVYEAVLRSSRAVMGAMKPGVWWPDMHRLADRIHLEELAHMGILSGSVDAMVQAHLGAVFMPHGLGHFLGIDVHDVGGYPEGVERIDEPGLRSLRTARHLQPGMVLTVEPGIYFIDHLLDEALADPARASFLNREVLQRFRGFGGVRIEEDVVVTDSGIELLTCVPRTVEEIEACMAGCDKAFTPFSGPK
UniProt O15160, sequence (O15160 whole entry, looked up): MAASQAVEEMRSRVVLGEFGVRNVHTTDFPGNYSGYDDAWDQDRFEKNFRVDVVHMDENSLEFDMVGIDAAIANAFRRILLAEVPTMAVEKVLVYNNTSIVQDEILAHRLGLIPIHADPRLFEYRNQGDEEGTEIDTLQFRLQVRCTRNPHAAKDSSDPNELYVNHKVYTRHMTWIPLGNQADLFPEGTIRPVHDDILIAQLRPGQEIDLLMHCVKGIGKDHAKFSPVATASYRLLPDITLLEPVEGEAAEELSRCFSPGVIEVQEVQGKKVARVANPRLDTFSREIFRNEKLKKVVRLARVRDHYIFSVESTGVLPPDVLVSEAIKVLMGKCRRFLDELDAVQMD

| Target | probe-labelled cysteine peptide fold change (10 µM) | probe-labelled cysteine peptide fold change (50 µM) |
| --- | --- | --- |
| POLR1C_O15160_214_PVHDDILIAQLRPGQEIDLLMHCVK (UniProt O15160) | -0.00122 | -0.0368 |
| PEPD_P12955_158_GVNTDSGSVCR (UniProt P12955) | 0.0721 | -0.0568 |
| PIK3R4_Q99570_955_EQCNAER (UniProt Q99570) | -0.0631 | -0.105 |
| PHF11_Q9UIL8_135_NYHFFCAK (UniProt Q9UIL8) | -0.0148 | 0.156 |
| PECAM1_P16284_109_CTVIVNNK (UniProt P16284) | 0.126 | 0.476 |
| PPP1R12C_Q9BZL4_297_LLAEHGGGMDSLTHAGQRPCDLADEEVLSLLEELAR (UniProt Q9BZL4) | 0.136 | -0.278 |
